# Only some compounds are listed: those with a hit (about 3.5% of all), similar ones and a draw of the others.
# TEAD-YAP inh: TEAD-YAP interaction inhibition, primary screen, TEAD-YAP interaction inhibitor project, luminescence, HEK-TIYL cells | TEAD-Gal4/YAP UAS-luciferase luminescence | inhibition, % at 9.12 µM | actives 1.4% (n = 640,000) | AID 1259422, 2018; in the data active = inhibition above about 32%;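 note: 0% = median of test compound wells and 100% = reference inhibitor wells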
# FBW7 act: FBW7 E3 ligase activators, primary screen, biochemical, AlphaScreen, human | F-box/WD repeat-containing protein 7 (Homo sapiens), Q969H0 | AlphaScreen FBW7–phospho-cyclin E peptide binding, activator screen | normalized activity (activation), % at 26.1 µM | actives 0.13% (n = 650,000); in the data active = normalized activity above about 1.9%;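 note: purified mutant Fbw7 with reduced substrate affinity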
# GPR151 ag: activators of human GPR151, primary screen, cell-based, PathHunter beta-arrestin, luminescence; G-protein coupled receptor 151 (Homo sapiens), Q8TDV0; PathHunter beta-arrestin GPR151 cells; activation, % at 11.2 µM; actives 1% (n = 650,000); AID 1508602, 2020; in the data active = activation above about 4.9%;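 note: 0% = median of compound wells and 100% = cells with positive control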
# MITF primary: MITF inhibitors, primary screen, biochemical, AlphaScreen, human; Microphthalmia-associated transcription factor (Homo sapiens), O75030; AlphaScreen MITF homodimerization, bead proximity signal; inhibition, % at 2.6 µM; actives 0.91% (n = 650,000); in the data active = inhibition above about 50%;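 note: 0% = vehicle wells with protein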
# Target sequence (O75030 whole entry, looked up): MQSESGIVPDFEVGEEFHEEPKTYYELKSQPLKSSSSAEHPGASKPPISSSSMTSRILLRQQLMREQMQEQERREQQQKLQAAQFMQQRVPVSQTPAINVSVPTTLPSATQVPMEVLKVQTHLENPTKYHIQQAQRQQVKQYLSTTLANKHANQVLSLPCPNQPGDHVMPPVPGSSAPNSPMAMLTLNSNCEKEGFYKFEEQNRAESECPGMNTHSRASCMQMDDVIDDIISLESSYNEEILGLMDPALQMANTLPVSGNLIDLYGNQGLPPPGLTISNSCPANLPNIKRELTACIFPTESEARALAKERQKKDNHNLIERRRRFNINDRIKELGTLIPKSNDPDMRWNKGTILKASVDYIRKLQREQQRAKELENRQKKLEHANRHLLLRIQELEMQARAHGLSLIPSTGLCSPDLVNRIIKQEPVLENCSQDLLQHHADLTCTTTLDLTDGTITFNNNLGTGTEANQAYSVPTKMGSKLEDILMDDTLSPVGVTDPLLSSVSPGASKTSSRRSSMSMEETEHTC
# GPR151 conf act: GPR151 activators, triplicate retest, confirmation, cell-based, PathHunter beta-arrestin, luminescence; shares compounds with GPR151 ag; activation, % at 11.2 µM; 6,700 tested, under 10 active; AID 1508609, 2020; GPR151 PathHunter beta-arrestin cells, 90 min; % of EA-reagent control over plate median;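 active = mean percent activation across replicates above the confirmation screen cutoff of 4.91%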
# GPR119 counter: GPR119 activators in beta-arrestin cells, counter-screen for GPR151 activator project, cell-based, PathHunter beta-arrestin, luminescence, triplicate. shares compounds with GPR151 ag. 90 min; 0 = compound-well median, 100 = enzyme-acceptor control. activation, % at 11.2 µM. actives 0.3% (n = 6,700). AID 1508611, 2020;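 active = mean percent activation in the counterscreen above 29.09%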;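 note: counterscreen on off-target GPR119 to flag nonselective hits from the GPR151 activator screen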
# * = called active by the depositor; . = not tested or not shown; ! = not active in a repeat.
SMILES,TEAD-YAP inh,FBW7 act,GPR151 ag,MITF primary,GPR151 conf act,GPR119 counter
Cc1cccc(NC(=O)Nc2cnn(-c3cccc(C(=O)NOCc4ccccc4)c3)c2)c1,-4,0,4.9*,14,0,-7
Clc1cccc(C2Nc3ccc4ccccc4c3C3C=CCC32)c1Cl (stereo not drawn),-5,0,0,-7,.,.
CN(C)CCCOc1nn(Cc2ccccc2)c2ccccc12,-10,0,6.2*!,0,1,-5
O=[N+]([O-])c1cccc(CN2CCC(N3CCN(Cc4ccccc4)CC3)CC2)c1,-6,0,-1,23,.,.
COc1cc(/C=C/c2ccc(Cl)cc2)cc(OC)c1,.,.,-2,5,.,.
O=C1CCCN1CCn1cnc2c(NCc3cccc(C(F)(F)F)c3)nc(N3CCN(c4ccccn4)CC3)nc21,-3,0,3,6,.,.
NCCCNC(=O)c1c(O)c2c([nH]c1=O)CCCC2,-5,0,1,-5,.,.
CCC1CN(Cc2nc3ccccc3[nH]2)Cc2cc(OC)ccc2O1 (stereo not drawn),2,0,-1,-16,.,.
CCNC(=O)c1c(NC(=O)c2ccccc2)sc2c1CCC(C(C)(C)C)C2 (stereo not drawn),-8,0,-2,17,.,.
COc1ccc(/C=C/C(=O)c2ccc[nH]2)cc1OC,-45,0,5.8*,17,-1,-2
Cc1ccc(N2CC(C(=O)Nc3ccccc3C(=O)NC(C)C)CC2=O)cc1 (stereo not drawn),-4,0,6.3*,-14,0,22
C/C(=N\NC(=O)c1cc(-c2ccco2)[nH]n1)c1ccc(O)cc1,6,0,7.4*,9,0,11
Fc1cccc(-c2cc3nc4c(c(N5CCOCC5)n3n2)CCC4)c1,0,0,6.7*,7,2,9
CCC(=O)NC(=S)Nc1ccc(NC(=O)c2ccc(OC)cc2)cc1,8,0,6.6*,-9,0,7
Cc1cccc(C)c1NC(=O)C1c2cccc[n+]2CC(=O)N1CCO (stereo not drawn),-1,0,1,-11,.,.
CCC(Sc1nc2nc(C)c(Cc3ccc(F)cc3Cl)c(C)n2n1)C(=O)Nc1ccccc1OC (stereo not drawn),-11,0,5.4*,-9,0,6
CCC(Oc1ccccc1)C(=O)O/N=C(\N)c1ccc(Cl)cc1 (stereo not drawn),4,1,-1,13,.,.
O=S(=O)(c1ccc(F)c(Cl)c1)N1CCCC(N2CCOCC2)C1 (stereo not drawn),7,0,12*,-3,1,5
CCc1cc2c(SCC(=O)Nc3ccc(Br)cc3)ncnc2s1,10,0,0,-5,.,.
O=C1NC(=S)N/C1=C/c1ccccc1Br,3,1,-1,20,.,.
O=C(COC(=O)c1ccc([N+](=O)[O-])o1)Nc1ccccc1Sc1ccccc1,-2,-1,0,10,.,.
COc1ccccc1Cn1c(=S)[nH]c2cc(C(=O)N3CCC(C(N)=O)(N4CCCCC4)CC3)ccc2c1=O,11,0,5.8*,7,2,10
COCCCNC(=O)NC(CCC(C)C)c1c(-n2cccc2)sc2c1CCN(C)C2 (stereo not drawn),10,0,8.2*,-2,0,-5
Brc1cccc(Nc2nc(-c3ccccn3)cs2)c1,-14,0,22*,1,0,-12
O=C(Cc1cccs1)c1cccc2ccccc12,0,0,0,1,.,.
Cn1c(=O)c2c(ncn2CC(=O)N/N=C/c2ccc(C(F)(F)F)cc2)n(C)c1=O,2,0,5.6*,12,0,4
COc1cc(/C=N/NC(=O)c2ccccn2)ccc1OC(C)=O,-51,0,-2,6,.,.
COCCCN1C(=O)C(=O)/C(=C(\O)c2ccc(C)cc2)C1c1ccc(F)cc1 (stereo not drawn),2,0,7.6*,12,0,-2
C/C(=N\NC(N)=O)c1c(O)c2ccccc2oc1=O,6,0,7.4*,-3,0,5
